Bioassay records: PubChem, National Center for Advancing Translational Sciences (NCATS)
Most compounds without a hit are left out; they make up all but 12% or so of the library.
G9a block: blocks human histone lysine methyltransferase G9a; AID 504332; Potency, µM (titrated, usually from 102 µM), hits mostly inhibitors; G9a H3K9 monomethylation, AlphaScreen, 2 h; Q96KQ7; hit rate 8.8% among 350,000; also: nearly all actives have a fitted effect of over 75% in size
Target sequence (Q96KQ7 913-1193 limits assumed): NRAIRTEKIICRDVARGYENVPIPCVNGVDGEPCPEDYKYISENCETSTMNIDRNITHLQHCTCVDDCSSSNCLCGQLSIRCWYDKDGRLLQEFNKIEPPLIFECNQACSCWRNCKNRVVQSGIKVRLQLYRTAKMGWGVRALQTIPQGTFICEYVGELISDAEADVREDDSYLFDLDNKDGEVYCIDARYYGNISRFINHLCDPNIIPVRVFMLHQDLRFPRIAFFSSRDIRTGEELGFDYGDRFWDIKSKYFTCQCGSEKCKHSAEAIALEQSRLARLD
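Quantitative HTS format: methyltransferase activity on a biotin-tagged H3K9 peptide is measured by AlphaScreen, using a rabbit anti-monomethyl-H3K9 antibody with streptavidin donor and anti-IgG acceptor beads. Final levels are 20 nM enzyme, 500 nM peptide, 20 uM SAM; 2 h RT.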
L3MBTL1 inh: inhibitors of human L3MBTL1 | AlphaScreen L3MBTL1–H3K9me1 peptide binding | Potency, µM (doses to about 57.1 µM), usual class: inhibitors | hit rate 0.66% among 230,000; also: nearly all actives have a fitted effect of over 60% in size
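Displacement of a biotinylated histone H3(1-15) peptide monomethylated at Lys9 (75 nM) from L3MBTL1 (50 nM) was measured by AlphaScreen after a 30 min room-temperature compound incubation; cefsulodin titration served as intraplate control.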
BAZ2B block: BAZ2B (human) inhibition; AlphaScreen BAZ2B-H3K14Ac peptide displacement; Potency, µM (top dose mostly 114 µM), hits mostly inhibitors; hit rate 4.4% among 360,000; also: nearly all actives have a fitted effect of over 60% in size
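In this displacement format the biotinylated H3(5-23) peptide acetylated at Lys14 serves as ligand at 50 nM, with BAZ2B at 50 nM in PBS pH 7.4 containing 0.01% Tween-20. Donor and acceptor beads are 10 ug/mL final.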
JMJD2A Tudor: JMJD2A Tudor domain (human) inhibition | hit rate 4.4% among 390,000 | O75164 | AID 504339 | AlphaScreen JMJD2A-Tudor / H3K4me3 peptide binding | Potency, µM (top dose mostly 114 µM), usual class: inhibitors; also: nearly all actives have a fitted effect of over 50% in size
HP1b chromo inh: blocks HP1-beta chromodomain binding to methylated histone tails; Potency, µM (titrated, usually from 114 µM), actives largely listed as inhibitors; AID 540317; hit rate 0.56% among 390,000; P83916; AlphaScreen HP1-beta / biotin-H3K9me3 peptide binding; also: nearly all actives have a fitted effect of over 70% in size
Target sequence (P83916 whole entry, looked up): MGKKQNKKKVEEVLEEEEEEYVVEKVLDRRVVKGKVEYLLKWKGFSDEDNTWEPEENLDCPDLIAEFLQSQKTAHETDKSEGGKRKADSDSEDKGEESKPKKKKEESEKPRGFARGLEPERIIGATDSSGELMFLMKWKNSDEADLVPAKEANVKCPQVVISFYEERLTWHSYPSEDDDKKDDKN
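Compound inhibition of the preformed complex between 50 nM HP1-beta and 50 nM biotinylated H3K9me3 peptide was read by AlphaScreen. Buffer was PBS pH 7.4 with 0.01% Tween-20. Incubations ran 30 min at room temperature, with 10 ug/mL donor/acceptor beads.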
Sfp PPTase inh: Sfp phosphopantetheinyl transferase inhibition | Q9F4F7 | Biochemical Sfp PPTase activity, qHTS | Potency, µM, hits mostly inhibitors | hit rate 3.5% among 310,000 | AID 1490;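 also: the enzyme is Sfp with the accession as filed and its product quenches rhodamine fluorescence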
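With Hepes-Na pH 7.6 buffer containing 10 mM MgCl2, Sfp (15 nM) modified BHQ-2-YbbR (12.5 uM) using rhodamine-CoA (5 uM). Two reads 30 minutes apart at 525/598 nm yielded each well's rate.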
Numbers stand for hits; – = inactive; ? = inconclusive; · = not tested or not shown; ! = repeats disagree; [ ] = dose if it differs, or a comment. Calls follow the shape of the dose curve; as a rule, active = well fitted curve in the direction sought with a large enough effect; inconclusive = small, poorly fitted or top-dose-only effect, or another doubt; inactive = no such curve, though single readings can be large; an effect the other way counts as inactive or inconclusive.

SMILES	G9a block	L3MBTL1 inh	BAZ2B block	JMJD2A Tudor	HP1b chromo inh	Sfp PPTase inh
O=C1c2ccccc2C(=O)c2c1cccc2-n1nnc2ccccc21	?	·	–	–	–	–
CN(C)CCCN(C(=O)CCc1ccccc1)c1nc2ccc(Br)cc2s1	79.4µM	·	·	–	–	?
Nc1c(C(=O)c2ccccc2)sc2nsc(SCCN3CCCC3)c12	·	–	?	79µM	–	–
O=C(CCSCc1cnn(-c2ccccc2)c1-n1cccc1)NCc1ccc(Cl)cc1	–	·	–	–	–	·
C#CC(C)(C)NC(=O)c1sccc1Oc1ccc(F)cc1[N+](=O)[O-]	?	–	?	–	–	–
Cc1cc(NC(=O)c2cncc(Br)c2)n(-c2ccccn2)n1	–	·	50µM	–	–	–
OCCN(CC#CC(O)(c1ccccc1)c1cccc(F)c1)CCO (stereo not given)	·	–	79µM	?	–	–
COc1ccc(/C=C/C(=O)N2CCC(c3nc4ccccc4o3)CC2)cc1	–	·	–	–	–	·
COc1cc(C(=O)NCC(=O)N/N=C/c2ccc(-c3ccc([N+](=O)[O-])cc3)o2)cc(OC)c1OC	44.7µM	·	–	–	–	–
Cc1ccc(C)c(-c2csc(-c3c(N)c(C(=O)c4ccc5c(c4)OCO5)n4ccccc34)n2)c1	–	·	–	–	–	·
CN(C)c1ccc(Cc2cc3c(O)ccc(O)c3cc(Cc3ccc(N(C)C)cc3)c2=O)cc1	·	·	·	3.16µM	?	·
CS(=O)(=O)NCCCCCCNS(C)(=O)=O	50µM	·	–	–[11.4 µM]	–	–
O=C(c1cccs1)N1N=C(c2ccc(O)cc2)CC1c1ccccc1 (stereo not given)	–	–	–	–	–	18µM
CC(C)=NNc1nc2c(c(=O)n(C)c(=O)n2C)n1C	·	–	?	–	–	22µM
CCOC(=O)N1CCN(C/C(Cl)=C/c2ccccc2)CC1	·	–	?	1.8µM	50µM	?
Cc1cc2c(s1)c1cnn(Cc3ccc(C)c(F)c3F)c(=O)c1n2C	·	·	·	–	·	·
COc1cccc(-c2c3c([nH]c(=O)c2C#N)CCc2cc(OC)ccc2-3)c1	–	·	–	–	–	–
CCN(CC)CCCN1C(=O)C(O)=C(C(=O)c2cc3cccc(OC)c3o2)C1c1ccncc1 (stereo not given)	50.1µM	–	–	–	·	–
COc1cc(CN2CCC(C(=O)NC3CCCC3)CC2)cc(Br)c1O	10µM	–	50µM	3.2µM	–	–
CCOC(=O)c1c(N)sc(C(O)(C(F)(F)F)C(F)(F)F)c1-c1ccccc1	–	·	–	?	?	–
O=C(CCCOc1ccc(Br)cc1)NNC(=O)c1ccncc1	?	–	–	–	–	·
COc1nccnc1NS(=O)(=O)c1ccc(NC(=S)NC(=O)c2ccccc2)cc1	40µM	–	?	?	–	–
Brc1ccc(OCCCN2CCOCC2)cc1	28.2µM	·	?	4.47µM	?	–
CCN1C(=O)/C(=C\C(=O)c2cccs2)c2cc(Br)ccc21	?	–	15.8µM	28.2µM	22.4µM	20µM
C/C(=N\NC(=O)c1ccc(-c2ccccc2)cc1)c1ccco1	–	·	–	–	–	–
SMILES	G9a block	L3MBTL1 inh	BAZ2B block	JMJD2A Tudor	HP1b chromo inh	Sfp PPTase inh
COc1cc(/C=N/NC(=O)c2ccc([N+](=O)[O-])cc2Cl)cc(Br)c1O	45µM	–	–	–	–	–
CCn1cc2nc(SCc3cccc(C(F)(F)F)c3)n(Cc3ccc(OC)cc3)c(=O)c2n1	–	·	–	–	–	·
CN1CCC(OC(c2ccccc2)c2ccc(Cl)cc2)C1 (stereo not given)	·	·	·	–	–	·
C=CCn1c(C2CCCCC2)n[nH]c1=S	20µM	–	–	5.6µM	–	–
COc1ccc(NC(=O)Nc2nnc(Cc3ccc(F)cc3)s2)cc1	–	·	–	–	–	–
COc1cc(CNCc2cccs2)ccc1OCc1ccccc1	–	–	–	–	–	–
COc1ccc2c(C)cc(SCC(=O)Nc3nsc(-c4ccc(C)cc4)n3)nc2c1	–	–	–	–	–	–
C/C=C\C=C/C(=O)Nc1cccc(C2=NOC3(C2)C[C@@H](C(N)=O)N(C(=O)/C=C/C=C\C)C3)c1 (stereo not given in full)	?	·	79.4µM	50.1µM	?	3.55µM
O=C1C=C(c2ccc(O)cc2)C[C@@H](c2ccc3c(c2)OCO3)C1	–[0.501 µM]	–	–	?	–	·
O=C(NC1CCN(Cc2ccccc2)CC1)c1ccc(Cn2c(=S)[nH]c3ccc(N4CCOCC4)cc3c2=O)cc1	–	·	?	–	–	–
CCOC(=O)c1cccc(NC(=O)c2cn(-c3cccc(OC)c3)c(=O)c3ccccc23)c1	10µM	·	–	–	–	·
Cc1ccccc1OCC(=O)Nc1nc(-c2ccncc2)cs1	–[2.33 µM]	–	–	–	–	·
O=C(c1ccco1)N1CCN(Cc2nnc(-c3ccccc3F)o2)CC1	71µM	·	–	?	–	–
OB(O)c1cc2ccccc2s1	·	·	·	–	–	–
CC(=O)c1cc(CC(=O)N2CCc3c([nH]c4ccccc34)C2c2ccccn2)cs1 (stereo not given)	?	–	–	?	–	20µM
Cc1ccc(S(=O)(=O)N[C@H]2COC(=O)[C@H](C)COC(=O)C/C=C\[C@H]2C)cc1	·	·	·	·	·	–
COc1ccccc1C(=O)Nc1nnc(S(=O)(=O)N2CCOCC2)s1	–	·	–	–	–	–
COC(=O)N/N=C\c1c(C)[nH]n(-c2ccccc2)c1=O	1.8µM	–	?	?	–	–
CCNC(=S)N/N=C(\C)c1cccc(OC)c1	–	·	–	–	–	?
CCOC(=O)c1cc(C(=O)c2ccccc2O)cn2c(=O)c3c(C)c(C)sc3nc12	–	–	?	·	·	44.7µM
FC(F)(F)c1ccc(C2Nc3cccc4cccc(c34)N2)cc1	35µM	–	40µM	?	–	–
Cc1ccc(C(=O)C[n+]2cccc3ccccc32)cc1	?	–	–	–	–	–
COc1cc(CN2CCN(c3ccccc3C)CC2)cc([N+](=O)[O-])c1O	79.4µM	–	?	3.98µM	?	–
Cc1ccc(C)c(CSc2nnc([C@@H]3CCCN3)o2)c1	–	·	?	–	–	–
Cc1ccc(S(=O)(=O)CC(=O)Nc2nc(-c3ccccc3)cs2)cc1	–	·	–	–	–	–
